Assay results: PubChem BioAssay (NCATS)
Records with an inconclusive call do not appear. Calls of active or inactive are those of the source. Calls follow the shape of the dose curve; as a rule, active = well fitted inhibition curve with a large enough effect; inconclusive = small, poorly fitted or top-dose-only effect; inactive = flat fitted curve, though single readings scatter.

How the values were obtained:
Assay in all cases: qHTS profiling for inhibitors of Plasmodium falciparum proliferation (AID 504749); also: nearly all actives have a fitted effect of over 60% in size
Conditions in all cases: P. falciparum in erythrocytes, SYBR Green DNA, 72 h; series mostly up to 28.7 µM
[1] = system: DIV17
How it was run: (§1)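 Three-day growth assay of blood-stage parasites in erythrocytes (0.3% parasitemia, 2.5% hematocrit) at 37 C, 5% CO2, quantified by SYBR Green DNA staining after overnight detergent lysis.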

[2] = system: DIV30
How it was run: as §1

[3] = system: Dd2
How it was run: as §1

[4] = system: ECU
How it was run: as §1

[5] = system: FAB9
How it was run: as §1

[6] = system: GB4
How it was run: as §1

[7] = system: HB3
How it was run: as §1

[8] = system: ICS
How it was run: as §1

[9] = system: JCK
How it was run: as §1

[10] = system: N140
How it was run: as §1

[11] = system: P93_24
How it was run: as §1

[12] = system: P94_40
How it was run: as §1

[13] = system: PAD
How it was run: as §1

[14] = system: PC15
How it was run: as §1

[15] = system: PC26
How it was run: as §1

[16] = system: PC49
How it was run: as §1

[17] = system: SC27B
How it was run: as §1

[18] = system: TAB109
How it was run: as §1

[19] = system: TAB113
How it was run: as §1

[20] = system: TAB165
How it was run: as §1

Measured: Potency

O=C(Nc1ncc([N+](=O)[O-])s1)c1cccs1
inactive: all assays above

CC(=O)NC(=O)c1ccccc1O
inactive: all assays above

C#C[C@]1(O)CC[C@H]2[C@@H]3CCC4=Cc5oncc5C[C@]4(C)[C@H]3CC[C@@]21C
inactive: all assays above

CCc1oc2ccccc2c1C(=O)c1cc(I)c(O)c(I)c1
inactive: all assays above

CC(=O)Nc1ccc(OCC(O)CNC(C)C)cc1 (stereo not given)
inactive: all assays above

CC(=O)Nc1ccc(CC(=O)O)cc1
inactive: all assays above

CCOC(=O)c1ccc(N)cc1
inactive: all assays above

Cc1ccccc1OCC(O)CO (stereo not given)
inactive: all assays above

Cc1cc(C)cc(OCC2CNC(=O)O2)c1 (stereo not given)
inactive: all assays above

CCCc1ncc(C[n+]2ccccc2C)c(N)n1
inactive: all assays above

COc1ccc(/C=N/NC(=O)c2ccncc2)cc1OC
inactive: all assays above

NS(=O)(=O)c1cc(C(=O)O)cc(N2CCCC2)c1Oc1ccccc1
inactive: all assays above

O=C(O)C(Cc1cc(I)c(O)c(I)c1)c1ccccc1 (stereo not given)
inactive: all assays above
